Results as given in PubChem BioAssay AID588832 (Broad Institute, 2011).
In all, about 8,000 compounds went through this assay and fewer than 10 were called active. These entries were drawn from the full list. Unmarked numbers belong to inactive results. No rule for the calls is given here.

System: hedgehog, isoform A (Drosophila melanogaster)
Assay: Drosophila hedgehog isoform A inhibitors, primary screen, biochemical, plate reader, single concentration (AID 588832);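 also: 0% = neutral control wells and 100% = positive control wells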
Details: Biochemical plate reader assay, at 30.3 µM, stronger effect = higher value

How did the inhibition turn out when `COc1ccc(Cl)cc1N1C(=O)C2CCCN2C1c1ccc(F)c(F)c1` (stereo unspecified) was run?
The inhibition was 14.9%.

Which inhibition does the source give for `COc1ccc(N2CCN(C(=O)c3ccc(CS(=O)(=O)c4ccccc4C)o3)CC2)cc1` here?
Its inhibition is 7.34%.

Which inhibition does the source give for `CC1C(=O)Nc2ccc(S(=O)(=O)N3CCN(c4cccc(Cl)c4)CC3)cc2NC1=O` (stereo unspecified) here?
Its inhibition is 7.02%.

Which inhibition does the source give for `CC(C)(O)CCCC(C)(O)c1ccc(C(=O)O)cc1O` (stereo unspecified) here?
The inhibition was 6.9%.

Which inhibition does the source give for `Cc1ccc2c(c1)N(CC(=O)NC1CCCC1)C(=O)c1cccnc1O2` here?
Its inhibition is 16.7%.

For `Nc1nonc1-n1nnc(C(=O)N/N=C/c2ccc(O)cc2)c1CN1CCCCCC1`, which inhibition is on record?
Its inhibition is -1.79%.

How did the inhibition turn out when `COc1ccc(Nc2nc(N)nc(CN3CCc4ccccc4C3)n2)cc1` was run?
The inhibition was 5%.

With `O=C(COc1ccc2c(c1)oc(=O)c1ccccc12)N[C@@H](Cc1ccccc1)C(=O)O` as the molecule, how does the inhibition read?
Its inhibition is 0%.

How did the inhibition turn out when `CCOc1ccc(C2CC(c3cccc(OC)c3)n3nc(N)nc3N2)cc1` (stereo unspecified) was run?
The inhibition was 15%.

`CC(C)[C@H](NC(=O)[C@@H]1Cc2c([nH]c3ccccc23)C2c3ccccc3C(=O)N21)C(=O)N1CCC[C@H]1C(=O)O` (stereo partly specified) was tested. Which inhibition did it give?
Its inhibition is 5.17%.

With `CCOC(=O)Cn1c(=O)n(Cc2ccco2)c(=O)c2ccc(C(=O)NC3CCCC3)cc21` as the molecule, how does the inhibition read?
The inhibition was -13%.

Which inhibition does the source give for `COc1ccc2c(c1OC)C(=O)N1C2SC[C@H]1C(=O)NC1CCCCC1` (stereo partly specified) here?
The inhibition was 4.89%.

`CCOc1ccc(C2C(C(=O)Nc3ccc(F)cc3)=C(C)Nc3nc(CCCO)nn32)cc1` (stereo unspecified) was tested. Which inhibition did it give?
The inhibition was 10%.

For `Cc1cc(NC(=O)c2noc3c2CCc2ccccc2-3)n(-c2ccccc2)n1`, which inhibition is on record?
Its inhibition is 3.64%.

How did the inhibition turn out when `CCCCC(NC(C)=O)c1nc2ccccc2[nH]1` (stereo unspecified) was run?
Its inhibition is 5.42%.

With `COc1ccc(S(=O)(=O)NCc2ccc3c(c2)cc(C)n3C)cc1` as the molecule, how does the inhibition read?
The inhibition was 62.3% (active).

For `CCn1c(C(=O)N2CCC(C(=O)NCc3ccc4c(c3)OCO4)CC2)cc2sccc21`, which inhibition is on record?
Its inhibition is 8.81%.

`CC1(C2CCC3(C)OC3C2)CO1` (stereo unspecified) was tested. Which inhibition did it give?
Its inhibition is 7.18%.

`CCSc1nnc2c(n1)OC(c1ccc(C(=O)O)cc1)N(C(C)=O)c1ccccc1-2` (stereo unspecified) was tested. Which inhibition did it give?
The inhibition was 0.848%.

With `Cc1ccc(-c2nc3cccnc3s2)cc1NS(=O)(=O)c1ccc2c(c1)CCCC2` as the molecule, how does the inhibition read?
Its inhibition is 6.78%.

With `Cc1ccc(S(=O)(=O)NCc2ccc3c(c2)cc(C)n3C)cc1` as the molecule, how does the inhibition read?
Its inhibition is 11.8%.

With `CC1Cc2nc(SCC(=O)N3CCCc4ccccc43)n(C)c(=O)c2S1` (stereo unspecified) as the molecule, how does the inhibition read?
Its inhibition is 0%.

`Cc1ccc(C)c(NC(=O)CSc2nc3ccccc3nc2N2CCOCC2)c1` was tested. Which inhibition did it give?
The inhibition was 9.55%.

Which inhibition does the source give for `CCCc1cc(=O)oc2cc(OC(C)C(=O)NCC3CCC(C(=O)O)CC3)c(Cl)cc12` (stereo unspecified) here?
The inhibition was 7.18%.

How did the inhibition turn out when `O=C(Cn1cc2c(n1)CCCC2)NCCCN1CCN(Cc2ccccc2)CC1` was run?
The inhibition was 4.17%.

With `COc1ccc(-c2nc(C(=O)NCCCN3CCOCC3)cc3c2[nH]c2ccccc23)cc1OC` as the molecule, how does the inhibition read?
Its inhibition is 1.72%.

For `COc1ccc(-c2cc(=O)oc3cc(OC(C)C(=O)NCc4ccccn4)ccc23)cc1` (stereo unspecified), which inhibition is on record?
The inhibition was 7.02%.

With `Cc1ccc(Cl)cc1N1CCN(C(=O)C2CCN(c3nnc(-n4cccc4)s3)CC2)CC1` as the molecule, how does the inhibition read?
The inhibition was 15.4%.

For `CCOc1ccc(C(=O)c2cnc3ccccc3c2N2CCN(CC)CC2)cc1`, which inhibition is on record?
Its inhibition is 20%.

How did the inhibition turn out when `O=c1c(Cc2ccccc2O)c(O)nc2n1CCCS2` was run?
Its inhibition is 3.39%.

How did the inhibition turn out when `C[C@H](NC(=O)[C@H]1N2C(=O)c3ccccc3C2SC1(C)C)C(=O)N1CCC[C@H]1CO` (stereo partly specified) was run?
Its inhibition is 1.72%.
